Bioassay records from PubChem BioAssay.
Most compounds without a hit are left out; they make up all but 6.1% or so of the library.
D1 potentiator – human D1 dopamine receptor positive modulation. potentiation, % at 10 µM. HEK293 TREx D1 cells, calcium flux, dopamine EC20 potentiation. P21728. hit rate 0.036% among 360,000. AID 504651; in the data active = potentiation above about 30%; note: 0% is about no effect
D3 ag – agonists of human D3 dopamine receptor; P35462; D3R DiscoveRx beta-arrestin cells, luminescence, 90 min; max activation, %; hit rate 0.58% among 410,000; in the data active = max activation above about 30%; note: 0% is about no effect
Target sequence (P35462 whole entry, looked up): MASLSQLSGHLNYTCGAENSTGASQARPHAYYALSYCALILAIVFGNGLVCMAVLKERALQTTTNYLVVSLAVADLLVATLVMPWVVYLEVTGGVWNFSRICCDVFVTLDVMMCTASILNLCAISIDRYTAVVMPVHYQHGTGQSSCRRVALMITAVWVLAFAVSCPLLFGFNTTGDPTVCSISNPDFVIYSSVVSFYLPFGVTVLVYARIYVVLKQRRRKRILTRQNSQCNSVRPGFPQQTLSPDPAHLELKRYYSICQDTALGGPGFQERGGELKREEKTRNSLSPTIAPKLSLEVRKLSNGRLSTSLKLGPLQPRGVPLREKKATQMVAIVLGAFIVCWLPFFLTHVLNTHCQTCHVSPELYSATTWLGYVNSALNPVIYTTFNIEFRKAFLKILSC
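Cells at 1500/well, incubated overnight, then treated with pinned compounds (dopamine as control) for 90 min at 37 degrees C. DiscoveRx reagent added for 30 - 60 minutes at room temperature; luminescence read.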
DRD3 antagonist – antagonists of human D3 dopamine receptor | D3R cells, DiscoveRx beta-arrestin luminescence, antagonist mode; stronger effect = lower value | max response, negative = inhibition, % | hit rate 2.5% among 360,000; in the data active = max response below about -50%; inconclusive = no clear call, values can overlap the other calls; note: % is set by controls: 0 for no effect and ±100 for the full control effect
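Cells expressing the human receptor were seeded at 1500 cells/well, incubated overnight at 37 degrees C in 5% CO2, then exposed to library compounds with dopamine controls for 90 minutes at 37 degrees C before luminescent detection.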
D1 antagonist – antagonists of human D1 dopamine receptor | P21728 | hit rate 3.2% among 360,000 | activity change, negative = inhibition, % at 10 µM | HEK293 TREx D1 cells, calcium flux, dopamine EC80; stronger effect = lower value; in the data active = activity change below about -30%; note: % is set by controls: 0 for no effect and ±100 for the full control effect
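HEK293 T-REx cells expressing inducible, force-coupled D1 receptor; no-wash Ca dye, 30–90 min RT. Cmpd → 180 s read at 1 Hz → EC80 DA → 180 s read.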
D1 ag – human D1 receptor agonism | P21728 | HEK293 T-REx D1 cells, calcium flux, agonist mode | activation, % at 2 µM | hit rate 1% among 360,000 | AID 504660; in the data active = activation above about 30%; note: 0% is about no effect
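Agonism was scored from calcium flux recorded over 180 s (1 read/s) after pintool compound addition, following a 10-cycle baseline. Cells were inducible force-coupled HEK293 TREx D1, plated overnight at 30 C and loaded with no-wash calcium dye.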
Active calls of the source: *; ? = inconclusive; . = no result shown.

SMILES	D1 potentiator	D3 ag	DRD3 antagonist	D1 antagonist	D1 ag
COc1cccc(C(=O)c2c(N)c(-c3nc(-c4ccccc4)cs3)c3ccccn23)c1	2	8	.	-43*	8
CC(=O)Nc1cnc(-c2ccccc2O)cn1	.	8	3	.	.
CC(C)Cn1cc(NC(=O)N2CCN(c3ccc(F)cc3)CC2)c2ccccc2c1=O	5	-8	.	4	0
COc1ccc([C@H]2CC(=O)C=C(c3cc(C)ccc3OC)C2)cc1	-1	-9	-58*	12	2
Cc1ccc(S(=O)(=O)Nc2ccccc2NS(=O)(=O)c2ccc(C)cc2)cc1	.	3	10	.	.
CNc1nc(-c2ccccc2)[n+](-c2ccc(C)cc2)s1	3	-10	-5	-2	12
O=C(NCCN1CCC(n2c(=O)[nH]c3ccccc32)CC1)c1cccc(F)c1	.	-19	-105*	.	.
CCN1C(=O)/C(=C\C=C\c2ccccc2[N+](=O)[O-])SC1=S	-1	0	-12	-5	3
O=[N+]([O-])c1ccc(OCC(O)CNCCNc2nccc(C(F)(F)F)n2)cc1 (centres undefined)	-1	-15	-84*	-5	5
COc1cccc(S(=O)(=O)NC2CCN(C#N)C2)c1 (centres undefined)	-6	.	.	-18	-1
O=C(/C=C/c1ccc(Cl)cc1Cl)n1cccn1	-3	0	-59*	5	2
CCN(CC)S(=O)(=O)c1ccc2nc(NC(=O)c3cncc(Br)c3)sc2c1	-4	17	.	-5	31*
CCN(C(=O)CSc1n[nH]c(N)n1)c1cccc2ccccc12	.	1	11	.	.
CCOc1ccc(C(=O)Nc2nnc(SCc3cc(=O)c4cc(C)ccc4[nH]3)s2)cc1	-2	-6	.	-20	0
N#CCCOC1(C#CCN2CCCC2)CCCCC1	-1	22	-88*	0	8
COc1cccc(NC(=S)N(C)C2CCN(C)CC2)c1	4	-3	23	-4	3
Cc1cc2c(NCCc3ccccc3)ncnc2s1	-5	9	6	13	12
Cc1ccc(NC(=O)COC(=O)Cc2ccsc2)c(C)c1	-3	9	3	-34*	0
Cc1cc(N2CCN(S(=O)(=O)c3ccccc3)CC2)c2ccccc2n1	-3	2	4	-35*	11
Cc1cccc(Cn2ncc3c4sc(C)cc4n(C)c3c2=O)c1	4	.	.	9	3
COc1cccc(OCC(=O)NNC(=O)c2ccc3ccccc3c2O)c1	-6	4	12	-37*	9
O=C(Nc1ccc(Cc2ccncc2)cc1)c1ccc(N2CCOCC2)c([N+](=O)[O-])c1	2	-8	-7	-44*	12
CC1CN(S(=O)(=O)c2ccc(C(=O)OCc3ccc(C#N)cc3)cc2)CC(C)O1 (centres undefined)	.	1	-6	0	34*
Cc1nccn1CC(O)COc1ccc([N+](=O)[O-])cc1 (centres undefined)	2	4	-4	-7	3
Cc1ccc(N(CC(=O)NCCSCc2ccco2)S(=O)(=O)c2ccc(C)cc2)cc1	-2	-1	5	-38*	14
SMILES	D1 potentiator	D3 ag	DRD3 antagonist	D1 antagonist	D1 ag
COc1ccc(NC(=O)C(=O)NCC(c2cccnc2)N2CCc3ccccc3C2)cc1 (centres undefined)	-4	0	.	-40*	30
Cc1cccc(C)c1C(O)c1ncc(-c2cccc(C(F)(F)F)c2)[nH]1 (centres undefined)	.	-3	-61*	.	.
O=C(Cc1ccc(NC(=O)N2CCCCc3ccccc32)cc1)NCc1ccccc1	2	-2	.	-12	2
c1ccc(OCCOCCN2CCN(C(c3ccccc3)c3ccccc3)CC2)cc1	-3	-30	-78*	-26	7
CCOC(=O)N1CCN(CC(=O)Nc2c(C(=O)OC)[nH]c3cccc(Cl)c23)CC1	4	40*	?	-12	-1
O=C(CSc1ccccc1F)NCC(c1cccs1)N1CCOCC1 (centres undefined)	.	0	7	.	.
Cc1cc(C)cc(C(=O)Nc2nnc(SCC(=O)NCC3CCCO3)s2)c1 (centres undefined)	-3	-12	-4	-1	0
Cc1ccc(Nc2nnc(C3C(=O)N(C)C4(C)CC3c3cc(Br)ccc3O4)s2)cc1 (centres undefined)	9	2	-21	8	36*
c1ccc(Cn2ccnc2SCc2nnc(-c3ccccc3)o2)cc1	-7	32*	16	-1	3
CC(C)(C)c1ccc(OCC(=O)NNC(=S)NC(=O)c2ccccc2[N+](=O)[O-])c(Br)c1	-2	-10	0	-16	2
COc1ccc(S(=O)(=O)N2CCN(C(=O)CN3C(=O)NC(C)(c4ccc5ccccc5c4)C3=O)CC2)cc1 (centres undefined)	-4	2	10	3	8
O=C(NCC1CCCO1)c1cccc2c1C(=O)c1ccc(N3CCC(Cc4ccccc4)CC3)cc1S2(=O)=O (centres undefined)	.	50*	134	.	.
CCN(CC)CCCNc1nc2ccccc2c2[nH]c3ccc(OC)cc3c12	.	-8	0	.	.
O=C1C(c2[nH]c3ccc(S(=O)(=O)O)cc3c2O)=Nc2ccc(S(=O)(=O)O)cc21	.	5	.	.	.
CCOC(=O)c1cccc(NC(=O)CCc2nc(-c3ccc(C)cc3)no2)c1	4	-1	24	-22	31*
O=S(=O)(c1ccc(NC(=S)NCc2ccc(F)cc2)cc1)N1CCOCC1	-12	14	-25	-49*	30*
Cc1ccccc1OCC(O)CN1CCN(CC(O)COc2ccccc2C)CC1 (centres undefined)	-12	-18	-57*	3	54*
COc1ccc(NC(=O)CSc2n[nH]c(-c3ccccn3)n2)cc1	-3	-2	-4	-65*	0
CCN(Cc1ccccc1)Cc1nnnn1Cc1ccccc1	2	1	-3	-73*	3
COc1ccc(Cl)cc1-n1c(/C=C/c2cccc3ccccc23)nc2ccccc2c1=O	-1	1	.	-35*	-3
Cc1cccc2sc(NS(=O)(=O)c3ccccc3)nc12	0	-2	-64*	-6	0
Cc1nn2c(N3CCCC3)c3c(nc2c1-c1ccccc1)CCC3	-1	1	4	0	0
CN=c1sc2c(n1C)C(=O)c1ccccc1C2=O	.	-10	-14	.	.
COc1cccc(N=Nc2ccc3cccnc3c2O)c1	4	-21	-139*	-15	6
COc1ccccc1C(=O)Nc1cc(Cl)ccc1O	-3	-5	0	-22	1
CCc1ccc(-c2nc(CSCC(=O)NCc3ccccc3OC)c(C)o2)cc1	0	2	.	7	0
